In the supplement of paper PMC6555819 one finds PBM binding z-score data, which are given here for 7 sequences.

What all share (experiment): PBM binding z-score (relative to random genomic background probes); higher = stronger binding; sequences stand for … in GC…GCGATTGACAGCGTAGAATGAAGG
For assay [1], the system named is FXR:RXRa (NR concentration 270 nM, RXRa partner concentration 90 nM). In a few lines: (§1)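 Probes were double-stranded and carried 34-nt variable regions with direct-repeat seeds, single-nucleotide variants, half-site ablations and random human genomic background sequences, printed on custom Agilent 4×180K protein-binding microarrays. Arrays were incubated 1 h with ligand-free nuclear receptor dimers in PBS pH 7.4, 2% milk, 0.02% Triton X-100, 1 mM DTT, 0.2 mg/mL BSA and 0.4 mg/ml salmon testes DNA. Antibodies against each partner (one per run) detected binding, and scanned fluorescence was regression-normalized. Binding z-scores use the random background probes as reference.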

Assay [2] relates to LXRa:RXRa (NR concentration 270 nM, RXRa partner concentration 90 nM). In a few lines:
as §1

Assay [3] has as its system LXRa homodimer (NR concentration 270 nM). In a few lines:
as §1

Assay [4] has as its system LXRb:RXRa (NR concentration 270 nM, RXRa partner concentration 90 nM). In a few lines: as §1
Assay [5] deals with LXRb homodimer (NR concentration 270 nM). Put shortly:
as §1

The test system of assay [6] is PPARa:RXRa (NR concentration 270 nM, RXRa partner concentration 90 nM). Put shortly:
as §1

The test system of assay [7] is PPARg:RXRa (NR concentration 180 nM, RXRa partner concentration 90 nM). Put shortly:
as §1

Assay [8] concerns PPARg:RXRa 270nM:90nM, anti-RXR (NR concentration 270 nM, RXRa partner concentration 90 nM). In a few lines: as §1
The subject of assay [9] is PPARg:RXRa 30nM:10nM, anti-RXR (NR concentration 30 nM, RXRa partner concentration 10 nM). In a few lines:
as §1

The test system of assay [10] is PPARg:RXRa 90nM:30nM, anti-RXR (NR concentration 90 nM, RXRa partner concentration 30 nM). Put shortly:
as §1

Assay [11] relates to PPARg:RXRa DBDmut IVT, anti-RXR (DBD mutation: RXRa K156A/R161A, NR concentration 270 nM, RXRa partner concentration 90 nM). Put shortly: as §1
Assay [12] deals with PPARg:RXRa IVT, anti-PPARg (NR concentration 270 nM, RXRa partner concentration 90 nM). In a few lines:
as §1

The subject of assay [13] is PPARg DBDmut:RXRa IVT, anti-PPARg (DBD mutation: PPARg1 K132A/R137A, NR concentration 270 nM, RXRa partner concentration 90 nM). In a few lines:
as §1

Assay [14] has as its system PPARg DBDmut IVT, anti-PPARg (DBD mutation: PPARg1 K132A/R137A, NR concentration 270 nM). Put shortly: as §1
For assay [15], the system named is PPARg homodimer (NR concentration 180 nM). Put shortly:
as §1

Assay [16] has as its system PXR:RXRa (NR concentration 270 nM, RXRa partner concentration 90 nM). In a few lines:
as §1

The subject of assay [17] is PXR homodimer (NR concentration 270 nM). In a few lines: as §1
Assay [18] has as its system RARa:RXR (NR concentration 270 nM, RXRa partner concentration 90 nM). In a few lines: as §1
In assay [19] the test system is RARa homodimer (NR concentration 270 nM). Put shortly:
as §1

Assay [20] concerns RARb:RXRa (NR concentration 270 nM, RXRa partner concentration 90 nM). Put shortly: as §1

Regarding CCAGACAGGTGAGAAGGTACCTCAGCCTCGATTA, the PBM binding z-score was -0.184 in assay [1]; -0.333 in assay [2]; -0.205 in assay [3]; -0.357 in [4]; -0.562 in [5]; 0.192 in assay [6]. The PBM binding z-score in assay [7] was 0.408; in assay [8], 0.244; in [9], -0.397; in [10] it was -0.0819; in assay [11] it was 0.836; in assay [12] it was 0.42. Also, the PBM binding z-score in assay [13] was -0.603; in [14], -0.799; in assay [15], 0.408; in assay [16], -0.434; in assay [17], -0.569; in assay [18], -0.0825. Also, the PBM binding z-score was -0.214 in assay [19] and 0.313 in assay [20].
As to TGTCAAAGTTCAAAGGTAATGTAAGTATCCACAC, the PBM binding z-score in assay [1] stood at 7.19; in assay [2], 6.2; in assay [3], 4.51; in assay [4], 4.31; in assay [5], 1.91; in [6], 5.66. The PBM binding z-score in assay [7] worked out at 8.55; in assay [8], 7.39; in assay [9], 5.63; in assay [10], 7.6; in assay [11], 0.141; in [12], 4.47. Besides, the PBM binding z-score in assay [13] turned out to be 1.92; in assay [14], 1.26; in assay [15] it was 3.02; in assay [16] it was 5.65; in [17], 3.61; in assay [18], 5.92. The values for the PBM binding z-score in assay [19] and in assay [20] were 1.41 and 4.94, respectively.
Take TTACCAAGCTGAGCTGAGGTCGTTGATCCAACTC: the PBM binding z-score was 0.0307 in assay [1]; -0.149 in assay [2]; -0.687 in assay [3]; -0.148 in assay [4]; -1.09 in [5]; 0.413 in assay [6]. The PBM binding z-score is -0.752 in [7]; -0.18 in assay [8]; -0.479 in [9]; -0.597 in assay [10]; -0.796 in assay [11]; -0.588 in assay [12]. The PBM binding z-score in assay [13] was -0.701; in [14] it was -1.02; in [15] it was -1.16; in assay [16], 1.06; in assay [17] it was 0.0399; in assay [18], 0.708. In addition, the results for the PBM binding z-score in [19] and in assay [20] were -1.15 and 0.0389, respectively.
With CCTACTGGGCCTAAAAGGTCATTGATGCCGATAA, the PBM binding z-score amounted to 4.02 in [1]; 4.65 in [2]; 4.1 in assay [3]; 4.61 in assay [4]; 0.491 in [5]; 4.78 in assay [6]. Moreover, the PBM binding z-score is 1.7 in assay [7]; 3.24 in assay [8]; 0.898 in assay [9]; 2.38 in assay [10]; 0.181 in assay [11]; 1.85 in assay [12]. Besides, the PBM binding z-score in assay [13] was -0.634; in assay [14], -1.2; in [15], 2.99; in assay [16] it was 4.85; in [17], 2.21; in [18], 5.06. Moreover, the figures for the PBM binding z-score in [19] and in [20] were 1.56 and 4.02, respectively.
ATATGAAGGTTAGCTGGGGTCATTCAGACTAGGC: the PBM binding z-score amounted to 5.27 in assay [1]; 6.28 in assay [2]; 3.34 in assay [3]; 5.36 in [4]; 1.06 in assay [5]; 4.7 in assay [6]. In addition, the PBM binding z-score is 2.43 in assay [7]; 3.52 in assay [8]; 1.14 in assay [9]; 2.37 in assay [10]; 1.16 in [11]; 2.19 in assay [12]. Further, the PBM binding z-score amounted to 0.859 in [13]; 1.21 in assay [14]; 2.53 in assay [15]; 6.56 in [16]; 5 in assay [17]; 5.87 in assay [18]. The PBM binding z-score in [19] turned out to be 1.42; in assay [20], 3.55.
With GATATTAGTTGAAAGGGCAACCGAATGATTCTCG, the PBM binding z-score in assay [1] was found to be 0.693; in [2] it was 1.12; in assay [3], 0.566; in [4], 1.26; in [5], 0.285; in assay [6], 2.63. For the same sequence, the PBM binding z-score in assay [7] came out at 2.9; in assay [8], 4.65; in [9], 2.47; in assay [10], 4.54; in assay [11] it was 0.557; in assay [12] it was 1.16. For the same sequence, the PBM binding z-score in assay [13] is 0.952; in assay [14] it was 0.799; in assay [15], 2.21; in [16], 0.994; in assay [17], 0.916; in assay [18] it was 1.81. For the same sequence, the PBM binding z-score was found to be 2.21 in assay [19] and 2.27 in assay [20].
On to CGTCCAAGGTCATAGGATGTCAGTGAAGACAGAT, for which the PBM binding z-score in assay [1] was 7.4; in assay [2] it was 5.86; in assay [3], 1.1; in [4], 4.02; in [5] it was 0.568; in assay [6], 5.6. Also, the PBM binding z-score in assay [7] is 4.69; in [8] it was 5.42; in assay [9], 1.9; in assay [10] it was 3.95; in [11], 3.22; in assay [12], 3.9. In addition, the PBM binding z-score came out at 1.13 in [13]; 0.513 in [14]; 2.45 in assay [15]; 4.69 in assay [16]; 1.15 in [17]; 4.58 in assay [18]. Further, the PBM binding z-score in [19] is 0.89; in assay [20] it was 5.08.
